Assay outcomes: PubChem BioAssay, several laboratories
Compounds with a hit are over-represented: about 0.83% of the library has one in this group of screens.
SRC1 inh: human NCOA1 inhibition | 0.12% of 360,000 active | HEK293 GAL4-SRC1 luciferase reporter, luminescence | Q15788 | inhibition, % at 3.6 µM;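 active = inhibition above the campaign mean plus 3 SD, with each screening campaign given its own cutoff, cut at about 60% in these data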;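 note: 0% = DMSO treated cells and 100% = gossypol at 36 µM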
Gli-Sufu block: Gli-Sufu pathway antagonism. inhibition, % at 5 µM. 0.74% of 340,000 active. AID 588413. Sufu-KO-LIGHT fibroblasts, Gli luciferase reporter luminescence;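 active = inhibition above about 55%, limit read from the data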;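 note: 0% = DMSO-treated cells and 100% = wells with medium but no cells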
NCOA3 inh: human NCOA3 inhibition | HEK293 GAL4-SRC3 luciferase reporter, luminescence | 0.17% of 360,000 active | inhibition, % at 3.6 µM | Q9Y6Q9;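 active = inhibition above a per-campaign cutoff, the mean of all compounds plus 3 SD, cut at about 60% in these data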;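 note: 0% = DMSO-treated cells and 100% = gossypol-treated cells at 36 µM; higher means less SRC3-driven luciferase light from the GAL4 reporter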
SRC2 inh: human SRC2 (NCOA2) inhibition. Q15596. HEK293 GAL4-SRC2 luciferase reporter, luminescence. inhibition, % at 9 µM. 0.17% of 370,000 active. AID 651957;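 active = inhibition above the mean inhibition of all tested compounds plus 3 SD, set per campaign, cut at about 52% in these data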;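 note: 0% = DMSO treated cells and 100% = cells given Gossypol at 36 µM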
NR5A2 inv ag: NR5A2 inverse agonism in reporter assay. inhibition, % at 3.6 µM. O00482. HEK293T StAR-luciferase reporter, LRH-1 transfected, 24 h. 0.13% of 360,000 active. AID 602396;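 active = inhibition above the mean inhibition of all tested compounds plus 3 SD, cut at about 73% in these data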;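 note: 0% = DMSO wells and 100% = reporter-only cells lacking LRH-1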
Gli antag conf: Gli-SUFU antagonism confirmation, single concentration | shares compounds with Gli-Sufu block | AID 602428 | 40% of 2,500 active | Sufu-KO-LIGHT cells, Gli luciferase reporter, luminescence | inhibition, % at 5 µM;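 active = mean inhibition at 5 µM reaching about 45%, limit read from the data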;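 note: plate controls were DMSO-treated cells for no effect and wells lacking cells for full effect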
SufuKO cytotox: cytotoxic in Gli-SUFU antagonist counter-screen; shares compounds with Gli-Sufu block; Sufu-KO-LIGHT cells cytotoxicity, ATP luminescence; cytotoxicity, % at 5 µM; 32% of 2,500 active;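 active = mean cytotoxicity at 5 µM above about 25%, limit read from the data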;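 note: cells exposed to compound overnight for roughly 16 to 18 hours; plate controls were DMSO wells with cells for no effect and medium without cells for full effect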
Wnt3a counter: inhibits Wnt3a reporter, counter-screen for Gli-SUFU antagonists | 20% of 2,500 active | inhibition, % at 6.25 µM | AID 651995 | shares compounds with Gli-Sufu block | Wnt-LIGHT cells, Wnt3a-driven luciferase reporter, luminescence;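 active = mean inhibition above about 25%, limit read from the data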
Active calls of the source: *; . = no result given.

SMILES	SRC1 inh	Gli-Sufu block	NCOA3 inh	SRC2 inh	NR5A2 inv ag	Gli antag conf	SufuKO cytotox	Wnt3a counter
Cc1sc2ncnc(N3CCN(S(=O)(=O)c4ccccc4)CC3)c2c1C	-7	60*	-12	.	-6	54*	26*	30*
Cc1ccccc1CS(=O)(=O)Cc1ccc(C(=O)NCc2ccco2)o1	-4	51	2	2	5	12	5	-24
CCn1c(/C=C/Nc2ccccc2)[n+](CC)c2ccc(Cl)cc21	9	52	-4	5	5	43	25	-33
O=C1CCC2S/C(=C/Nc3ccc(C(F)(F)F)cc3)C(=O)N12 (stereo not drawn)	33	58*	31	72*	10	60*	2	106*
C=C(C)/C=C1/CN(Cc2ccc3c(c2)OCO3)C(=N)N1C(=O)OCc1ccccc1	.	.	.	15	.	.	.	.
COc1ccc(C#CCN(C)/C(N)=N/C(=O)OCc2ccccc2)cc1	.	.	.	12	.	.	.	.
COc1ccc(CNCC(O)COc2cccc3c2OC(C)(C)C3)cc1 (stereo not drawn)	8	60*	14	13	9	61*	28*	14
Cc1ccccc1CNC(=O)CCNS(=O)(=O)c1ccc(OC(F)(F)F)cc1	-11	94*	6	11	6	12	23	-26
CC(=O)Nc1ccc(CNc2ncnc3ccc(-c4c(C)noc4C)cc23)cc1	-57	73*	-5	-86	22	78*	31*	-22
COc1ccc(S[C@]2(C(=O)N3CCCC3)CC(=O)N(C(=O)/C=C/c3ccccc3)[C@@H]2c2ccc(OC)cc2)cc1	.	.	.	5	.	.	.	.
CCOC(=O)C(=O)NCC(c1cccs1)S(=O)(=O)c1ccc(Cl)cc1 (stereo not drawn)	-2	55	7	-10	0	32	15	21
COC(=O)c1ccccc1NC(=O)C1CCCO1 (stereo not drawn)	2	-7	1	14	-17	.	.	.
COc1cc(C(=O)Oc2ccccc2/C=N/NC(=O)c2ccc(Cl)cc2)cc(OC)c1OC	-18	54	13	-7	-43	29	24	-161
CCOC(=O)CSc1c(-c2cccs2)[nH]c2ccccc12	-4	52	16	-32	10	65*	4	14
O=C(Nc1cc(Sc2ccccn2)cc([N+](=O)[O-])c1)c1ccc([N+](=O)[O-])cc1	-4	55	6	-40	-4	24	26*	-51
CC(=O)N1c2ccc(S(=O)(=O)N3CCC(C(=O)N4CCN(c5cccc(C(F)(F)F)c5)CC4)CC3)cc2CC1C (stereo not drawn)	21	74*	26	14	3	81*	34*	17
Cn1nc(CC(=O)Nc2ccc3c(c2)OCCO3)c2ccccc2c1=O	12	66*	35	-2	39	68*	31*	41*
Cc1cc(C)c(S(=O)(=O)N2CCN(C(=O)C3CCCO3)CC2)c(C)c1 (stereo not drawn)	1	58*	9	26	4	12	7	-13
CCC[C@H]1NC(=O)[C@H](C)N(C)C(=O)C(C)(C)C(=O)C(C)NC(=O)[C@H](Cc2ccc(OC)cc2)N(C)C(=O)[C@H](C(C)C)N(C)C(=O)CNC(=O)[C@H](CC(C)C)N(C)C(=O)CNC(=O)[C@H]([C@@H](C)CC)OC(=O)[C@H]1C (stereo partly drawn)	.	75*	.	.	.	89*	58*	61*
O=C(OCCN1CCN(C2CN(Cc3cn(Cc4ccccc4Cl)nn3)S(=O)(=O)C2)CC1)c1cc2ccccc2o1 (stereo not drawn)	.	.	.	7	.	.	.	.
O=C(CCCn1nnnc1CN1CCOCC1)N1CCC(c2ccc(F)cc2)C1 (stereo not drawn)	1	97*	-7	-13	-18	21	10	-27
C(#Cc1ccccc1)C[N+]1(CC#Cc2ccccc2)CCCC1	20	76*	15	9	7	75*	18	6
O=C(CCCc1nc(-c2ccccc2Cl)no1)NC1CCCC1	45	64*	63*	90*	26	57*	-1	93*
Cc1cc(Nc2ccccc2)nc(NCc2ccccc2)n1	10	68*	0	28	19	58*	33*	25*
CC(C)c1ccc(NC(=O)N2CCOCC2)cc1	-79	60*	-52	-43	-44	-11	4	-55
SMILES	SRC1 inh	Gli-Sufu block	NCOA3 inh	SRC2 inh	NR5A2 inv ag	Gli antag conf	SufuKO cytotox	Wnt3a counter
CC1CN(c2nc3ccccc3nc2SCC(=O)N2CCN(S(=O)(=O)c3ccccc3)CC2)CC(C)O1 (stereo not drawn)	.	.	.	12	.	.	.	.
Cc1cc(NC(=O)c2c(Br)c(C)nn2C)no1	6	50	7	-16	1	9	23	-8
O=C(CCCc1ccccc1)NCCc1ccccc1	-45	-24	-28	-37	-10	.	.	.
Cc1cc(C)nc(NC(=O)CN2C(=O)c3ccccc3S2(=O)=O)n1	3	-4	-9	3	-23	.	.	.
CCC(CO)Nc1cccc2c1S(=O)(=O)N(Cc1cn(Cc3cccc(C(F)(F)F)c3)nn1)Cc1ccccc1O2 (stereo not drawn)	.	.	.	17	.	.	.	.
CCN(Cc1ccccc1)C(=O)COC(=O)c1cc(S(=O)(=O)Nc2ccccc2OC)ccc1O	-10	58*	7	-10	-4	7	-3	-50
Cc1nn(-c2ccc3ccccc3c2)c(=O)c2ccccc12	-104	-81	-75	-70	-109	.	.	.
COc1cc(/C=N/NC(=O)c2ccncc2)ccc1OC(C)=O	12	58*	5	11	-2	17	3	7
O=S1(=O)CC2c3ccc(F)cc3CN2CN1CCc1ccccc1 (stereo not drawn)	.	.	.	10	.	.	.	.
COc1ccc(N2CC(C(=O)NCc3nnnn3-c3ccc(C)c(C)c3)CC2=O)cc1 (stereo not drawn)	-9	51	0	8	-9	18	-2	-9
CC(C)c1ccc(NC(=O)CCCC(=O)NCCc2ccccc2)cc1	-5	53	-3	-13	-16	21	-4	-25
O=C1OCCC1Sc1nnc(-c2ccc(Cl)cc2Cl)o1 (stereo not drawn)	12	53	37	29	3	67*	12	78*
COc1ccc(C2C(C(=O)Nc3ccc(C)c(C)c3)CCC(=O)N2c2ccc(OC)cc2)cc1 (stereo not drawn)	.	.	.	7	.	.	.	.
CCn1c(Oc2ccccc2)nc2c1c(=O)n(C)c(=O)n2C	-10	20	23	40	-3	.	.	.
CCCCOCCCNC(=O)C[C@H]1C[C@@]2(C(=O)OC)C(=C[C@H](C3CCCC3)O[C@@H]2C)N(Cc2cccc3ccccc23)C1=O	.	.	.	-31	.	.	.	.
Cn1c(CSCc2ccc(F)cc2)nnc1SCC(=O)Nc1nccs1	18	61*	21	25	2	23	10	-18
Cc1nc2ccc(Br)cn2c(=O)c1Cl	-25	2	-4	11	-5	.	.	.
COc1ccc(CSc2nnc(SCc3ccccc3)s2)cc1	.	.	.	-8	.	.	.	.
CCN(CC(=O)Nc1c(F)cccc1F)C(=O)c1cccc(S(=O)(=O)N2CCCCCC2)c1	1	1	2	9	13	.	.	.
Cc1ccc2[nH]c(=O)c(CN(Cc3cccs3)Cc3nnnn3CC3CCCO3)cc2c1 (stereo not drawn)	-6	54	-19	-9	30	21	14	-17
CC(=O)NC1CCCCN(Cc2cccc(F)c2)C1=O (stereo not drawn)	.	.	.	-18	.	.	.	.
